# “And” between values parts separate entries of the source, which are not always exact repeats. Equal entries are not always repeated. Records with an inconclusive call do not appear. Entries that show only a call come without a potency. The source made the active and inactive calls. The call rests on the fitted dose curve; in most records, active means well fitted curve in the direction sought with a large enough effect in the repeat runs; inconclusive means weak or mixed curves; inactive means no such curve, though single readings can be large; an effect the other way counts as inactive or inconclusive.
# Target: Cytochrome P450 1A2 (Homo sapiens) (UniProt P05177)
# Assay: Cytochrome P450 Family 1 Subfamily A Member 2 (CYP1A2) small molecule antagonists: luciferase reporter qHTS assay (AID 1671199)
# Settings: P450-Glo CYP1A2 enzyme, luciferin luminescence, 1 h; series mostly up to 115 µM
# Method in brief: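 Room-temperature CYP1A2 reaction with proluciferin substrate: compounds added from DMSO, 10 min preincubation, NADPH regeneration for 1 h. Luciferin detection reagent then added; luminescence recorded as RLU.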
# Further: nearly all actives have a fitted effect of over 50% in size.
# Potency means the concentration at half of the fitted maximal effect.
# Chain of Cytochrome P450 1A2 (Homo sapiens) (P05177 whole entry, looked up): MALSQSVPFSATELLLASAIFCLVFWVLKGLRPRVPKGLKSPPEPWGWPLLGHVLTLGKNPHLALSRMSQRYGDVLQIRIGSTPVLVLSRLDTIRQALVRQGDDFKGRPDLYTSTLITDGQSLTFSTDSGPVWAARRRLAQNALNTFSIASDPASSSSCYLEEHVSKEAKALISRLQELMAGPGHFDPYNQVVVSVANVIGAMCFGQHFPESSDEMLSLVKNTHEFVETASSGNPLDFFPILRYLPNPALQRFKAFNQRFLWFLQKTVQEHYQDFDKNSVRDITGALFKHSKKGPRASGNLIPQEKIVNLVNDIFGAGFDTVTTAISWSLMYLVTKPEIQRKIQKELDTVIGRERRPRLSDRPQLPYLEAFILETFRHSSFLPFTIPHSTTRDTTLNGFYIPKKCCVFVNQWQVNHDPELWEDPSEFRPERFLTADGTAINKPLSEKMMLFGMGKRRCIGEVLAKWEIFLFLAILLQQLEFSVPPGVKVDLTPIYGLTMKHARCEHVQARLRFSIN
row,SMILES,Potency
1,Cc1cc(N=Nc2ccccc2C)ccc1N,1.26 µM (active) and 2 µM (active)
2,CC1(C)CC/C(=C/c2ccc(Cl)cc2)C1(O)Cn1cncn1 (stereo not drawn),35.4 µM (active)
3,CCCCCCCCCCCCCCCCCCn1cc[n+](C)c1,56.1 µM (active)
4,Cc1ccc(CCl)cc1,inactive
5,CCOCn1c(-c2ccc(Cl)cc2)c(C#N)c(Br)c1C(F)(F)F,0.633 µM (active)
6,CC(=O)c1ccc(-c2ccccc2)cc1,5.03 µM (active)
7,CC[C@H](C)[C@H]1O[C@]2(C=C[C@@H]1C)C[C@@H]1C[C@@H](C/C=C(\C)[C@@H](O[C@H]3C[C@H](OC)[C@@H](O[C@H]4C[C@H](OC)[C@@H](O)[C@H](C)O4)[C@H](C)O3)[C@@H](C)/C=C/C=C3\CO[C@@H]4[C@H](O)C(C)=C[C@@H](C(=O)O1)[C@]34O)O2,33.3 µM (active)
8,CC(C)[C@H](C(=O)OC(C#N)c1cccc(Oc2ccccc2)c1)c1ccc(OC(F)F)cc1 (stereo partly drawn),inactive
9,CC(Cl)CN(C)C (stereo not drawn),inactive

# Target: Voltage-gated inwardly rectifying potassium channel KCNH2 (Homo sapiens) (UniProt Q12809)
# Assay: Human Ether-a-go-go-Related Gene (hERG) channel small molecule antagonists: fluorescence cell-based qHTS assay (AID 1671200)
# Settings: hERG-U2OS cells, FluxOR thallium flux fluorescence; series mostly up to 76.8 µM
# Method in brief: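 hERG-U2OS cells plated overnight at 37 C, loaded with FluxOR II dye 1 h at RT in dark; after 10 min, thallium stimulus added. Fluorescence (480/540 nm) read kinetically for 2 min at 1 s intervals.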
# Chain of Voltage-gated inwardly rectifying potassium channel KCNH2 (Homo sapiens) (Q12809 whole entry, looked up): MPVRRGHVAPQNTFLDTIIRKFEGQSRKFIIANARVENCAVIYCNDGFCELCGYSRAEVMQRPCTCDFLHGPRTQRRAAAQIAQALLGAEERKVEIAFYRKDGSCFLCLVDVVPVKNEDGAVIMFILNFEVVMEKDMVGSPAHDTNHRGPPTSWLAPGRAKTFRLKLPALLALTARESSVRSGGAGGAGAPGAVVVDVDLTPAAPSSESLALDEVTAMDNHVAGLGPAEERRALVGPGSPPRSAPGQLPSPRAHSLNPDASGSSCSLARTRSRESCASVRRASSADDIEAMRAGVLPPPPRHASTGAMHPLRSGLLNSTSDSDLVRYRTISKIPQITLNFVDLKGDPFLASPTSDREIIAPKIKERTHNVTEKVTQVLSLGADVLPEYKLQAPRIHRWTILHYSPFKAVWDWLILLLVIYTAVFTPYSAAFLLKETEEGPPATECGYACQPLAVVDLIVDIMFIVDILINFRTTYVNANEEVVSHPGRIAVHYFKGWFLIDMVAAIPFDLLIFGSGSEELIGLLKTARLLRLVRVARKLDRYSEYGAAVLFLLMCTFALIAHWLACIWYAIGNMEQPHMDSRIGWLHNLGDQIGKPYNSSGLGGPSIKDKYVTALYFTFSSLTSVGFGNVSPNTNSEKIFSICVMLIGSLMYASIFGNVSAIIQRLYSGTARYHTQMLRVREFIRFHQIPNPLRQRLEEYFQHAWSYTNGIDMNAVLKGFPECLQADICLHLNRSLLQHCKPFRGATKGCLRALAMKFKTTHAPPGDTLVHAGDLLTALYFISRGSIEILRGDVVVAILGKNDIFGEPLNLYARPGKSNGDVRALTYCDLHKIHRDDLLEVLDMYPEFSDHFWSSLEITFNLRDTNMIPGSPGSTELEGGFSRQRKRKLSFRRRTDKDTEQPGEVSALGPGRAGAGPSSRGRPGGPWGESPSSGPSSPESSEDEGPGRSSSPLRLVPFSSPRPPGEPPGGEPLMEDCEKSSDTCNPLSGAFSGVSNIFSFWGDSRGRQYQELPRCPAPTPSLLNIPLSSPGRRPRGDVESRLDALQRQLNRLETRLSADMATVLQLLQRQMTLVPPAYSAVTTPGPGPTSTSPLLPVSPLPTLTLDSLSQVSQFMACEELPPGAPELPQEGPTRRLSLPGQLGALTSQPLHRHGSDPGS
row,SMILES,Potency
1,CC(C)CC(C)N (stereo not drawn),inactive
2,O=C1C=CC(=O)c2ccccc21,21.9 µM (active)
3,COC(=O)N(C(=O)N1COC2(C(=O)OC)Cc3cc(Cl)ccc3C2=N1)c1ccc(OC(F)(F)F)cc1 (stereo not drawn),inactive
4,CC(Cc1ccc(C(C)(C)C)cc1)CN1C[C@@H](C)O[C@@H](C)C1 (stereo partly drawn),12.3 µM (active)
5,Cc1cccc(OP(=O)(Oc2cccc(C)c2)Oc2cccc(C)c2)c1,inactive
6,Oc1ccccc1Br,inactive
7,Cc1cc(Cl)ccc1O[C@H](C)C(=O)O,inactive
8,[Cl][Sb]([Cl])[Cl],inactive
9,N#C/C=C/C#N,inactive
10,C=CC(=O)N(C)C,inactive
11,CCCOCC(=Nc1ccc(Cl)cc1C(F)(F)F)n1ccnc1,48.9 µM (active)
12,CN(CCCC(O)c1cccnc1)N=O (stereo not drawn),inactive
13,CC(C)CC(C)Nc1ccc(Nc2ccccc2)cc1 (stereo not drawn),24.1 µM (active)
14,CC(O)C#N (stereo not drawn),inactive
15,c1ccc2cc3c(cc2c1)-c1cccc2cccc-3c12,inactive
16,N#CNC#N,inactive
17,CCOP(=S)(OCC)SCS(=O)(=O)CC,inactive
18,ClC(Cl)=C(c1ccc(Cl)cc1)c1ccc(Cl)cc1,39.9 µM (active) and 49 µM (active)
19,Clc1ccc(CCC(Cn2ccnc2)Sc2c(Cl)cccc2Cl)cc1 (stereo not drawn),7.56 µM (active)
20,Nc1ccc(Sc2ccc(N)cc2)cc1,inactive
21,O=C(O)C1C2CCC(O2)C1C(=O)O (stereo not drawn),inactive
22,Oc1c(Br)c(Br)c(Br)c(Br)c1Br,inactive
23,Cc1cc(N=Nc2ccccc2C)ccc1N,inactive
24,CC1(C)CC/C(=C/c2ccc(Cl)cc2)C1(O)Cn1cncn1 (stereo not drawn),inactive
25,CCCCCCCCCCCCCCCCCCn1cc[n+](C)c1,6.88 µM (active)
26,Cc1ccc(CCl)cc1,inactive
27,CC(=O)c1ccc(-c2ccccc2)cc1,inactive
28,CC[C@H](C)[C@H]1O[C@]2(C=C[C@@H]1C)C[C@@H]1C[C@@H](C/C=C(\C)[C@@H](O[C@H]3C[C@H](OC)[C@@H](O[C@H]4C[C@H](OC)[C@@H](O)[C@H](C)O4)[C@H](C)O3)[C@@H](C)/C=C/C=C3\CO[C@@H]4[C@H](O)C(C)=C[C@@H](C(=O)O1)[C@]34O)O2,inactive
29,CC(C)[C@H](C(=O)OC(C#N)c1cccc(Oc2ccccc2)c1)c1ccc(OC(F)F)cc1 (stereo partly drawn),inactive
30,CC(Cl)CN(C)C (stereo not drawn),inactive

# Target: Cytochrome P450 3A4 (Homo sapiens) (UniProt P08684)
# Assay: Cytochrome P450 Family 3 Subfamily A Member 4 (CYP3A4) small molecule antagonists: luciferase reporter qHTS assay (AID 1671201)
# Settings: P450-Glo CYP3A4 enzyme, luciferin luminescence, 1 h; series mostly up to 115 µM
# Method in brief: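 P450-Glo CYP3A4 luminescent assay: compounds preincubated 10 min at room temperature with enzyme and proluciferin substrate, NADPH regeneration added, 1 h room-temperature reaction, stopped with luciferin detection reagent; luminescence read after 20 min. Ketoconazole positive control.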
# Chain of Cytochrome P450 3A4 (Homo sapiens) (P08684 whole entry, looked up): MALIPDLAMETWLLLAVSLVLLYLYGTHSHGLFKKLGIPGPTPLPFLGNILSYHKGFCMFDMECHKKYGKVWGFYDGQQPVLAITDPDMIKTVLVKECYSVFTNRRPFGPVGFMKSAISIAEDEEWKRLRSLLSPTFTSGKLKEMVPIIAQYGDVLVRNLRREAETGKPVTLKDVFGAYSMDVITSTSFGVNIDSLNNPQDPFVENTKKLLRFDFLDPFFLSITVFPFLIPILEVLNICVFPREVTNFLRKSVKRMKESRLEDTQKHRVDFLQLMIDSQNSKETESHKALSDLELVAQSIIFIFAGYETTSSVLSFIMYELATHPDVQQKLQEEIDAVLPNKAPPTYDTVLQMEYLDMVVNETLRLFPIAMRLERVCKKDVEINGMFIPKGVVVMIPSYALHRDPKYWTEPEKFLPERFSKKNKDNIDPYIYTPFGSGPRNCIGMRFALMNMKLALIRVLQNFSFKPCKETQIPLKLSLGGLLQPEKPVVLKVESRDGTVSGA
row,SMILES,Potency
1,CC(C)CC(C)N (stereo not drawn),inactive
2,O=C1C=CC(=O)c2ccccc21,15.9 µM (active)
3,COC(=O)N(C(=O)N1COC2(C(=O)OC)Cc3cc(Cl)ccc3C2=N1)c1ccc(OC(F)(F)F)cc1 (stereo not drawn),5.49 µM (active)
4,CC(Cc1ccc(C(C)(C)C)cc1)CN1C[C@@H](C)O[C@@H](C)C1 (stereo partly drawn),22.4 µM (active)
5,Oc1ccccc1Br,inactive
6,Cc1cc(Cl)ccc1O[C@H](C)C(=O)O,inactive
7,[Cl][Sb]([Cl])[Cl],inactive
8,N#C/C=C/C#N,37.3 µM (active)
9,C=CC(=O)N(C)C,inactive
10,CCCOCC(=Nc1ccc(Cl)cc1C(F)(F)F)n1ccnc1,0.283 µM (active)
11,CC(C)CC(C)Nc1ccc(Nc2ccccc2)cc1 (stereo not drawn),31.2 µM (active)
12,CC(O)C#N (stereo not drawn),inactive
13,c1ccc2cc3c(cc2c1)-c1cccc2cccc-3c12,inactive
14,N#CNC#N,inactive
15,CCOP(=S)(OCC)SCS(=O)(=O)CC,7.96 µM (active)
16,ClC(Cl)=C(c1ccc(Cl)cc1)c1ccc(Cl)cc1,inactive
17,O=C(O)C1C2CCC(O2)C1C(=O)O (stereo not drawn),inactive
18,Oc1c(Br)c(Br)c(Br)c(Br)c1Br,inactive
19,Cc1cc(N=Nc2ccccc2C)ccc1N,1.59 µM (active) and 7.1 µM (active)
20,CCCCCCCCCCCCCCCCCCn1cc[n+](C)c1,31.5 µM (active)
21,Cc1ccc(CCl)cc1,inactive
22,CC(=O)c1ccc(-c2ccccc2)cc1,inactive
23,CC[C@H](C)[C@H]1O[C@]2(C=C[C@@H]1C)C[C@@H]1C[C@@H](C/C=C(\C)[C@@H](O[C@H]3C[C@H](OC)[C@@H](O[C@H]4C[C@H](OC)[C@@H](O)[C@H](C)O4)[C@H](C)O3)[C@@H](C)/C=C/C=C3\CO[C@@H]4[C@H](O)C(C)=C[C@@H](C(=O)O1)[C@]34O)O2,9.39 µM (active)
24,CC(Cl)CN(C)C (stereo not drawn),inactive

# Reference: PubChem BioAssay (Tox21)
